Screens deposited in PubChem by several laboratories.
PfHsp90 set2 = growth inhibition of yeast expressing Plasmodium Hsp90; S. cerevisiae expressing PfHsp90, BacTiter-Glo ATP, 48 h; yeast lacking PDR1 and PDR3 efflux regulators; inhibition, % at 9.4 µM; 310,000 tested, 0.32% active; AID 504621;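 active = every replicate shows inhibition above about 80%, whatever the replicate mean, limit read from the data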;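 note: 0% = DMSO neutral controls and 100% = 20 µM radicicol positive controls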
EBI2 antag = antagonists of human EBI2 receptor; P32249; EBI2 beta-arrestin recruitment, luminescence, 7a,25-OHC stimulated; inhibition, % at 5 µM; 360,000 tested, 0.81% active; in the data active = inhibition above about 38%;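 note: enzyme fragment complementation signal reports receptor beta-arrestin coupling in cells; 0% = agonist plus DMSO wells and 100% = wells without agonist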
Target sequence (P32249 whole entry, looked up, the tested form may be a part): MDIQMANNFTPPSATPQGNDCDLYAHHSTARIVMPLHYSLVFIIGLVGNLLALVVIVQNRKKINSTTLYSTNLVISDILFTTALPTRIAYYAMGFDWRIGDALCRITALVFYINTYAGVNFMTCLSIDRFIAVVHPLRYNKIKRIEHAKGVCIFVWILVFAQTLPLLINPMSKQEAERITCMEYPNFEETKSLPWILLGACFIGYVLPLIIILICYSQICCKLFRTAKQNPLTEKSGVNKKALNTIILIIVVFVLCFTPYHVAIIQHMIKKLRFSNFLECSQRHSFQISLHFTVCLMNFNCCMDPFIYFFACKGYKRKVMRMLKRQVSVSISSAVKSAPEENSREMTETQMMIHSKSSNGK
tim23-1 inh = growth inhibitors of tim23-1 mutant yeast; S. cerevisiae tim23-1 growth, BacTiter-Glo luminescence, 24 h; inhibition, % at 20 µM; 330,000 tested, 1.3% active;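 active = growth inhibition of the mutant yeast at or above 50%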;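 note: temperature-sensitive mutant grown at 25 °C; plate controls were DMSO-treated mutant yeast for no effect and medium wells lacking yeast for full effect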
SKKanGAS inh = blocks kanamycin growth of S. pyogenes SKKanGAS strain | BacTiter-Glo, 6 h | inhibition, % at 7.5 µM | 300,000 tested, 1.3% active | AID 1662;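 active = mean replicate score, as percent of positive control median, at least 50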;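 note: strain carries kanamycin resistance gene driven by streptokinase promoter and grows in 40 µg/ml kanamycin; loss of luminescence reflects streptokinase promoter inhibition or plain growth inhibition; 0% = median of DMSO wells and 100% = positive control at its reference dose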
TIM10 inh = inhibits growth of TIM10 yeast strain | S. cerevisiae TIM10 strain growth, BacTiter-Glo luminescence, 24 h | inhibition, % at 10 µM | 330,000 tested, 1.4% active;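 active = inhibition of 40% or more at the single tested concentration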;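 note: wild-type TIM10 isogenic control strain grown at permissive 25 °C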
tim10-1 inh = growth inhibitors of tim10-1 mutant yeast | S. cerevisiae tim10-1 ts strain growth, BacTiter-Glo, 24 h | inhibition, % at 20 µM | 330,000 tested, 2.2% active;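 active = inhibition of at least 40%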;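 note: mutant grown at 25 °C; 0% = DMSO wells with yeast and 100% = wells holding no yeast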
TIM10 conf = TIM10 yeast growth inhibition, confirmed; shares compounds with TIM10 inh; S. cerevisiae tim10 strain growth, BacTiter-Glo luminescence, 24 h; inhibition, % at 10 µM; 4,600 tested, 63% active; AID 463215;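 active = inhibition of yeast growth at or above a set limit in either of two replicates at 10 µM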;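 note: this counterscreen used the strain with wild-type TIM10; 0% = yeast with DMSO and 100% = medium wells lacking yeast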
Numbers without * were called inactive. An excerpt weighted towards active compounds, which were near 4.7% of everything screened.

Results for O=C(/C=C/c1ccccc1Cl)OCC(=O)N1CCCC1 ?
EBI2 antag: -9; tim23-1 inh: 7; TIM10 inh: -9; tim10-1 inh: 21

Results for COc1ccc(C(=O)NCN2CCN(c3ccccc3)CC2)cc1OC ?
PfHsp90 set2: -7; EBI2 antag: -7; tim23-1 inh: -2; TIM10 inh: -1; tim10-1 inh: 11

Results for CC(C)N(Cc1ccccc1)C(=S)NC(=O)C1(C)CC1(Cl)Cl (configuration not stated) ?
PfHsp90 set2: -8; EBI2 antag: -1; tim23-1 inh: 19; SKKanGAS inh: 1; TIM10 inh: 41*; tim10-1 inh: 33; TIM10 conf: 33*

How did CC(C)c1ccccc1NC(=O)COC(=O)C1(C)CC1(Cl)Cl (configuration not stated) do in these assays?
EBI2 antag: -7; tim23-1 inh: 29; SKKanGAS inh: -2; TIM10 inh: -18; tim10-1 inh: 29

Results for O=C(Nc1ccccc1)c1cc(C2COCCN2C(=O)CCCc2ccccc2)on1 (configuration not stated) ?
EBI2 antag: -8

Results for CN1C(=O)[C@H]2[C@@H](c3ccccc3)N[C@]3(CCCN(Cc4ccc(F)cc4)C3=O)[C@H]2C1=O ?
EBI2 antag: -2

How did CCCc1cc(=O)oc2cc(OCC(=O)NCc3ccccn3)ccc12 do in these assays?
PfHsp90 set2: 14; EBI2 antag: -7; tim23-1 inh: 12; SKKanGAS inh: 2; TIM10 inh: 12; tim10-1 inh: 1

Results for CC(NC(=O)/C(C#N)=C/c1ccc(Cl)c([N+](=O)[O-])c1)c1ccccc1 (configuration not stated) ?
tim23-1 inh: -91; SKKanGAS inh: 5; TIM10 inh: 63*; tim10-1 inh: 20; TIM10 conf: 57*

Results for CCc1ccc2[nH]c(=O)c(C(c3nnnn3Cc3ccco3)N3CCC(C)CC3)cc2c1 (configuration not stated) ?
PfHsp90 set2: -14; EBI2 antag: 9; tim23-1 inh: 25; SKKanGAS inh: 0; TIM10 inh: 41*; tim10-1 inh: 31; TIM10 conf: 20

How did COc1cc(C(=O)N/C(=C\c2cn(S(=O)(=O)N(C)C)c3ccccc23)C(=O)N2CCCC2)cc(OC)c1OC do in these assays?
PfHsp90 set2: -2; EBI2 antag: -3; tim23-1 inh: -3; SKKanGAS inh: 1; TIM10 inh: 13; tim10-1 inh: 7

How did Cc1cnc(C(=O)OC(C(=O)Nc2cc(C(F)(F)F)ccc2Cl)c2ccccc2)cn1 (configuration not stated) do in these assays?
PfHsp90 set2: -3; EBI2 antag: 9; tim23-1 inh: 29; SKKanGAS inh: 6; TIM10 inh: 98*; tim10-1 inh: 28; TIM10 conf: 19

What do the screens show for `O=C1/C(=C\c2cccc(O)c2)SC(=S)N1Cc1ccccc1`?
PfHsp90 set2: 10; EBI2 antag: -2; tim23-1 inh: 50; SKKanGAS inh: 7; TIM10 inh: 24; tim10-1 inh: -19

What do the screens show for `Cc1ccc(/C=N/Nc2nc(C)cc(C)n2)cc1`?
PfHsp90 set2: -10; EBI2 antag: 8; tim23-1 inh: -18; SKKanGAS inh: -11; TIM10 inh: 74*; tim10-1 inh: -12; TIM10 conf: 9

Results for O=C1OC(c2ccc(F)cc2)CC1CN1CCOCC1 (configuration not stated) ?
EBI2 antag: 1

What do the screens show for `CCC(C)(NC(=O)c1ccc2c(c1)OCO2)C(=O)NC1CCCCC1` (configuration not stated)?
PfHsp90 set2: 3; EBI2 antag: 3; tim23-1 inh: 15; SKKanGAS inh: 6; TIM10 inh: 13; tim10-1 inh: 10

What do the screens show for `N/C(=N\OC(=O)Cc1ccccc1)c1ccc([N+](=O)[O-])cc1`?
PfHsp90 set2: 13; EBI2 antag: -3; tim23-1 inh: 30; SKKanGAS inh: 5; TIM10 inh: 20; tim10-1 inh: 39

Results for CC(C)c1ccccc1OCC(O)CN1CCN(S(=O)(=O)c2ccc([N+](=O)[O-])cc2)CC1 (configuration not stated) ?
PfHsp90 set2: -6; EBI2 antag: 19; tim23-1 inh: 39; SKKanGAS inh: 10; TIM10 inh: 40*; tim10-1 inh: 35; TIM10 conf: 52*

What do the screens show for `COc1ccc(N2C(=O)/C(=C\c3ccco3)N=C2SCC(=O)N(C(C)C)C(C)C)cc1Cl`?
PfHsp90 set2: 1; EBI2 antag: 16; tim23-1 inh: 30; SKKanGAS inh: 2; TIM10 inh: 41*; tim10-1 inh: 31; TIM10 conf: 9

How did COc1ccc(CNC(=S)NC(C)CCc2ccccc2)cc1 (configuration not stated) do in these assays?
PfHsp90 set2: 0; EBI2 antag: -2; tim23-1 inh: 10; SKKanGAS inh: -7; TIM10 inh: 53*; tim10-1 inh: 32; TIM10 conf: 21

Results for CN(C)S(=O)(=O)c1cccc(NC(=S)NC(=O)C2CCCCC2)c1 ?
PfHsp90 set2: 34; EBI2 antag: 4; tim23-1 inh: 43; SKKanGAS inh: -7; TIM10 inh: 41*; tim10-1 inh: 24; TIM10 conf: 35*

How did Cc1nc2ccccc2c(N)c1C(=O)/C=C/c1ccccc1 do in these assays?
PfHsp90 set2: -3; EBI2 antag: 10; tim23-1 inh: 32; SKKanGAS inh: 0; TIM10 inh: 4; tim10-1 inh: 4

What do the screens show for `C/C(=N\NC(=S)Nc1ccc(F)cc1)c1ccc2c(c1)OCCO2`?
PfHsp90 set2: 0; EBI2 antag: -4; tim23-1 inh: 38; SKKanGAS inh: 3; TIM10 inh: 44*; tim10-1 inh: 35; TIM10 conf: 51*

Results for S=c1[nH]c2ccccc2o1 ?
PfHsp90 set2: 0; EBI2 antag: 1; tim23-1 inh: 10; SKKanGAS inh: 1; TIM10 inh: 4; tim10-1 inh: 3

What do the screens show for `CSC1=C(C#N)C(c2ccccc2)C(C(C)=O)=C(C)N1` (configuration not stated)?
PfHsp90 set2: 11; EBI2 antag: 11; tim23-1 inh: 1; SKKanGAS inh: 1; TIM10 inh: 6; tim10-1 inh: 16

Results for S=C(NCC1CCCCC1)Nc1ccc(Oc2ccccc2)cc1 ?
PfHsp90 set2: -10; EBI2 antag: -6; tim23-1 inh: 23; SKKanGAS inh: 54*; TIM10 inh: 54*; tim10-1 inh: 40; TIM10 conf: 30*
